Mtb hypoxia inh – reduces hypoxia-regulated biosensor signal in M. tuberculosis; M. tuberculosis hypoxia-regulated fluorescent reporter, fluorescence; fluorescence inhibition, % (test concentration not listed); 300,000 tested, 0.1% active; in the data active = fluorescence inhibition mostly above about 23%, no sharp cut-off; inactive = mostly below about 17%
Mtb FBA inh – inhibits M. tuberculosis FBA enzyme. P9WQA3. inhibition, % at 1 µM. purified M. tuberculosis FBA, fluorescence read-out. 360,000 tested, 2.3% active;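 also: 0% = vehicle and 100% = reference inhibitor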
Target sequence (P9WQA3 whole entry, looked up): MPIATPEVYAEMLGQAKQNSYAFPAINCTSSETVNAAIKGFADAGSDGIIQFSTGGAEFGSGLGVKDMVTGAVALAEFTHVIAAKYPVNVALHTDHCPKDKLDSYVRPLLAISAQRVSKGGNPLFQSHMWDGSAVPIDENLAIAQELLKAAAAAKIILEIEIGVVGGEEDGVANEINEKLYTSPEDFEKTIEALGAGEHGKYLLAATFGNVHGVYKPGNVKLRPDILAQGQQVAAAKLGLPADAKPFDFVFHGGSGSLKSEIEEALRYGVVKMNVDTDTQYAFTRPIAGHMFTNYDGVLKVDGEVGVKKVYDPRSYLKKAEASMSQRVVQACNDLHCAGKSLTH
FadD28 binding – blocks FadD28 binding to the bisubstrate probe | fluorescence polarization | inhibition, % at 12.5 µM | 360,000 tested, 0.22% active; in the data active = inhibition above about 8.5%, passing the limit was not always enough
Mtb BioA inh – blocks M. tuberculosis BioA enzyme activity; purified M. tuberculosis BioA enzyme, plate reader; inhibition, % at 9.99 µM; 360,000 tested, 0.096% active; in the data active = inhibition above about 40%
GDH-TPI counter-1 – counter-screen for M. tuberculosis FBA inhibitors: GDH-TPI coupled enzymes; GDH-TPI coupled enzyme counterscreen, NADH absorbance; inhibition, % at 4.8 µM; 360,000 tested, 1.2% active; in the data active = inhibition above about 30%;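 also: 0% = DMSO wells and 100% = wells lacking the enzyme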
Mtb FBA inh conf – Mtb FBA inhibition, confirmed; shares compounds with Mtb FBA inh; purified M. tuberculosis FBA, fluorescence read-out; inhibition, % at 1 µM; 5,600 tested, 78% active; AID 651616;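 also: 0% = vehicle wells and 100% = reference inhibitor wells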
GDH-TPI counter-2 – inhibits GDH-TPI coupling enzymes, flagging Mtb FBA hits | shares compounds with Mtb FBA inh | AID 652141 | inhibition, % at 1 µM | GDH-TPI coupled enzyme counterscreen, fluorescence | 5,600 tested, 81% active; in the data active = inhibition above about 10%
Numbers without * were called inactive; nt = not tested or not shown; + = active, no number. Compounds with a hit are over-represented: about 2.9% of the library has one in this group of screens. Rule as the data show it, unless noted: active = inhibition above about 27%; inactive = the rest.

SMILES	Mtb hypoxia inh	Mtb FBA inh	FadD28 binding	Mtb BioA inh	GDH-TPI counter-1	Mtb FBA inh conf	GDH-TPI counter-2
C[C@@H]1CN([C@H](C)CO)C(=O)CCCn2cc(nn2)CO[C@@H]1CN(C)Cc1ccc2c(c1)OCO2	nt	nt	nt	-1.4	nt	nt	nt
Cn1nc(C(=O)N2CCN(c3ccc(Cl)cc3)CC2)c2c1-c1ccccc1S(=O)(=O)C2	-0.4	-2.2	0.0	-0.4	8.2	nt	nt
Cc1nnc(NC(=O)c2sc3nc(-c4cccs4)cc(C(F)(F)F)c3c2N)s1	nt	33.0*	9.4*	-0.3	43.3*	5.2	1.6
O=C(C[C@@H]1CC[C@@H]2[C@H](COC[C@@H](O)CN2S(=O)(=O)c2cccc(Cl)c2)O1)N1CCCCC1	nt	nt	nt	1.1	nt	nt	nt
CCN(CC)S(=O)(=O)c1ccc(/C(O)=C(\C#N)c2nc3ccccc3n2C)cc1	nt	1.6	2.9	nt	39.2*	nt	nt
Cc1ccc(SCc2cn3cccnc3n2)cc1	nt	-0.4	-1.3	-1.3	10.2	nt	nt
O=C(Nc1ccc(NC(=O)c2ccccc2O)cc1)Nc1ccc(F)cc1F	8.0	34.4*	-1.6	nt	16.1	53.2*	51.1*
COc1ccc(-c2[nH]ncc2C2N=C(N)Nc3nc4ccccc4n32)cc1 (stereo not given)	8.9	33.9*	-3.1	4.1	-0.6	70.0*	51.9*
Cc1cc2c(c(=O)n1CCN(C)C)C(c1ccncc1)C(C#N)=C(N)O2 (stereo not given)	-3.7	0.1	-0.5	4.4	13.0	nt	nt
CNc1cncc(-c2ccc(OC)cc2OC)n1	nt	52.1*	0.2	-0.1	23.4	3.8	2.4
O=C(C[C@H]1CC[C@H]2[C@@H](COC[C@H](O)CN2CC2CCOCC2)O1)NCc1ccc(Cl)cc1	nt	nt	nt	-0.6	nt	nt	nt
c1ccc2c(c1)ccc1ccccc12	nt	4.6	0.0	-2.2	8.8	nt	nt
CCCC(=O)Nc1ccc2c(c1)C(=O)N(C)C[C@H](OC)[C@@H](C)CN(Cc1nccs1)[C@@H](C)CO2	nt	nt	nt	1.3	nt	nt	nt
CN(C)c1ccc(C=NNC(=O)c2ccco2)cc1	2.7	nt	nt	nt	nt	nt	nt
CO[C@@H]1CN(C)C(=O)c2ccc(NC(=O)c3ccccc3F)cc2OC[C@H](C)N(C(=O)c2ccccc2F)C[C@H]1C	nt	nt	nt	-0.9	nt	nt	nt
COC(=O)c1cc(C#N)c(N2CC(C)OC(C)C2)nc1C (stereo not given)	11.5	35.0*	-0.8	1.9	4.8	65.2*	44.0*
CCOc1ccccc1Oc1coc2cc(OC)ccc2c1=O	nt	-11.0	-3.9	-0.7	-15.6	nt	nt
CCOc1c2ccc(C(=O)N[C@H](C)C3CCCCC3)cc2nn1CCOC	nt	105.6*	-1.3	-1.2	17.4	77.7*	67.7*
Cc1ccc2nc(-c3ccc(NC(=S)NC(=O)CC(C)C)cc3)sc2c1	20.4	5.5	-1.6	-2.8	7.3	nt	nt
CC(=O)Nc1cncc(-c2cnn(CC(C)C)c2)n1	nt	60.5*	-1.8	1.7	25.2	49.6*	50.9*
COc1ccc(NS(=O)(=O)c2ccc(S(=O)(=O)N3CCOCC3)cc2)cc1	4.7	45.2*	-2.4	1.7	1.2	148.6*	102.3*
C=CCn1c2ccccc2c(=O)c2cc(C#Cc3cc(OC)cc(OC)c3)ccc21	-0.8	56.2*	-1.4	-4.2	30.9*	9.6	6.5
CNC(=S)N(CCCO)Cc1cc2cc3c(cc2[nH]c1=O)OCO3	-3.1	30.5*	-2.6	-1.6	19.3	85.2*	65.2*
CN(C)c1ccc(NC(=O)C(=O)C2C(=O)Nc3ccccc32)cc1 (stereo not given)	7.3	0.1	1.0	-0.6	14.3	nt	nt
COc1cc(C(=O)Nc2ccc3c(c2)CCN3C(C)=O)cc(OC)c1OC	-7.7	-0.1	-4.4	nt	6.8	nt	nt
SMILES	Mtb hypoxia inh	Mtb FBA inh	FadD28 binding	Mtb BioA inh	GDH-TPI counter-1	Mtb FBA inh conf	GDH-TPI counter-2
C/C=C/c1ccc([C@H]2[C@@H](CO)N3CCCCN(C(=O)Nc4ccccc4F)C[C@H]23)cc1	nt	nt	nt	6.4	nt	nt	nt
O=c1c2ccccc2nc2ccccn12	-6.1	109.3*	-0.8	nt	0.6	163.0*	150.5*
COc1ccccc1CCC(=O)Nc1ccc2c(c1)c(=O)n(C)n2Cc1cccc(C(F)(F)F)c1	nt	93.6*	0.0	-2.2	1.8	+	196.6*
CCc1ccc(C2CC=C(C(=O)O)C(c3ccccc3F)N2S(=O)(=O)c2ccc(C)cc2)cc1 (stereo not given)	6.5	nt	nt	nt	nt	nt	nt
COc1ccc2c(c1)cc(C(=O)N[C@@H](CCSC)C(=O)N1CCC(C(=O)O)CC1)n2C	10.6	64.2*	-3.6	-3.3	-7.3	0.1	-1.2
CCOC(=O)N1CCN(c2ncnc3c2[nH]c2ccc(OC)cc23)CC1	5.8	124.7*	0.7	3.2	15.1	nt	nt
COc1ccc(/C=N/NC(=O)c2cc(-c3ccccc3)nc3ccccc23)cc1O	nt	-3.2	nt	1.4	21.4	nt	nt
Nc1ccccc1-c1nc2ccccc2s1	10.2	51.2*	-0.3	-0.6	6.2	196.8*	146.8*
CCOc1ccc(-c2nc3n(c(=O)c2C#N)CCS3)cc1	15.6	32.0*	-3.1	nt	15.8	71.5*	61.8*
COc1ccc(/C=C/C(=O)Nc2cc(C)on2)cc1	-1.5	2.8	0.9	nt	13.9	nt	nt
CC1=C(C(=O)N2CCOCC2)C(c2ccccc2F)C2=C(CCCC2=O)N1 (stereo not given)	3.7	27.8*	-2.6	-0.6	13.7	92.0*	61.3*
CN1CCN(C(=O)/C=C/c2ccc3c(c2)OCO3)CC1	2.9	5.5	-3.6	nt	8.7	nt	nt
CCN(CC)Cc1c(O)ccc2occ(C(=O)c3ccccc3)c12	12.1	-2.0	-3.7	1.1	-5.6	nt	nt
CCOC(=O)N1CCN(C(=O)c2cc(-c3ccc(OCC)cc3)nc3ccccc23)CC1	3.7	76.9*	-1.8	0.2	26.3	103.4*	71.1*
CCCn1nnnc1NCc1c(F)cccc1Cl	-0.5	68.3*	-3.8	nt	-2.3	-6.6	-6.5
CC(=NOCc1ccc(C#N)cc1)c1ccc(S(=O)(=O)N(C)C)cc1	3.3	nt	nt	nt	nt	nt	nt
CCOc1ccc2cc(C(=O)NCc3ccccc3)c(=N)oc2c1	8.1	40.9*	nt	1.0	9.7	52.7*	35.2*
CCOC(=O)Cc1csc(/N=C/c2c(O)n(-c3ccc(C)cc3C)c(=O)c3ccccc23)n1	3.5	52.9*	0.5	-0.2	13.6	59.5*	41.8*
CN(C)CCNc1ncnc2sc(-c3ccccc3)cc12	14.2	15.6	nt	0.6	1.9	nt	nt
CCCCC(=O)Nc1ccc2c(c1)nc1n2CCN(CCOC)C1	3.0	51.5*	-3.9	0.1	6.6	16.3	12.3*
